CYP2C9 activ = CYP2C9 (human) activation; recombinant CYP2C9, luciferin-H conversion, luminescence; stronger effect = higher value; factor 1 = untreated enzyme, 0 = blocked; activation factor at 5 µM; hit rate 1.4% among 96,000; AID 1024;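 active = activation factor of 2 or more for CYP2C9 at a 5 µM dose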;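 note: 0 = sulfaphenazole-blocked wells and 1 = vehicle-only wells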
CYP2C19 inh = human CYP2C19 inhibition. P33261. CYP2C19 Supersomes, luciferin-H EGE luminescence, 30 min. inhibition, % at 5 µM. hit rate 21% among 96,000;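 active = CYP2C19 inhibition above a set limit at 5 µM in the primary screen, cut at about 50% in these data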;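 note: plate controls were negative control wells for no effect and 2.5 mM tranylcypromine positive control for full effect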
hDAT+cocaine = human DAT dopamine uptake with cocaine, either direction; Q01959; LLC-PK1 hDAT cells, [14C]-dopamine uptake with cocaine IC80; actives deviate in either direction; AID 449768; hit rate 1.3% among 110,000; B-score at 10 µM;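 active = Z score or B-score, a plate-position-corrected score, falls beyond the plate's 99.7% confidence bounds, in either direction; inactive = both scores lie inside the 99.7% bounds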;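 note: scored against the spread of the other compound wells on the same plate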
Target sequence (Q01959 whole entry, looked up): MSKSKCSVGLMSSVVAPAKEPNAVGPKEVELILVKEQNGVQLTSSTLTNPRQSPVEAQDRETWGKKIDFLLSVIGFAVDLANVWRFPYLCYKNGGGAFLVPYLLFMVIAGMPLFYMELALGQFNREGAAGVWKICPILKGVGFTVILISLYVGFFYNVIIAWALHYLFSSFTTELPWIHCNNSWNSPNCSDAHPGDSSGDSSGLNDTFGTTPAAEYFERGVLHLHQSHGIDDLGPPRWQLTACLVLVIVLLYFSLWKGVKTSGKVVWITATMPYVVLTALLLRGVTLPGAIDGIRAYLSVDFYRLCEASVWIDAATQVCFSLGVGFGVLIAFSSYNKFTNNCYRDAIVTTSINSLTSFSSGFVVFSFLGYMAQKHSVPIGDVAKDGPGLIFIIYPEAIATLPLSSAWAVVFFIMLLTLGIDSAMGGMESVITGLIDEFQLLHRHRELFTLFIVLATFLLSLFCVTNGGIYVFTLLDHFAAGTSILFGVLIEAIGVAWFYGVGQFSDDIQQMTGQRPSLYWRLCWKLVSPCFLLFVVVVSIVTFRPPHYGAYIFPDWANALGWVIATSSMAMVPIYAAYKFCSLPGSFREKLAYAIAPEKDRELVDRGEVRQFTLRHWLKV
D1 mod = allosteric modulators of human D1 dopamine receptor | P21728 | HEK293 D1, CRE-luciferase, dopamine EC30 potentiation; actives deviate in either direction | B-score at 10 µM | hit rate 5.9% among 58,000 | AID 641;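 active = luminescence count or its row- and column-corrected plate score outside the 99.7% band of the plate's sample wells, on either side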
CYP2C9 inh = human CYP2C9 inhibition. CYP2C9 Supersomes, luciferin-H conversion, luminescence. inhibition, % at 5 µM. hit rate 20% among 96,000. AID 777;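 active = blocking of liver enzyme CYP2C9 beyond about 50% at 5 µM, limit read from the data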
CYP2C19 activ = activators of human cytochrome P450 2C19; P33261; recombinant CYP2C19, luciferin-H EGE luminescence; stronger effect = higher value; 0 = fully inhibited enzyme, 1 = untreated enzyme; activation factor at 5 µM; 96,000 tested, under 10 active; AID 1025;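 active = activation factor of at least 2 at 5 µM in the primary screen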;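 note: 0 = wells with 2.5 mM tranylcypromine and 1 = vehicle-only wells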
D1 mod confirm = D1 receptor (human) allosteric modulation, confirmed; shares compounds with D1 mod; HEK293 D1 CRE-luciferase, dopamine EC30 potentiation; stronger effect = higher value; luminescence at 10 µM; hit rate 88% among 2,200;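 active = luminescence in either of two replicates above the same-plate mean plus 3 SD of the low-dose dopamine control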
D1 no dopamine = secondary test of D1 modulators: activity without dopamine. hit rate 0.8% among 1,900. shares compounds with D1 mod. HEK293 D1 CRE-luciferase, luminescence, no dopamine; stronger effect = higher value. luminescence at 10 µM; in the data active = luminescence above about 3900
Isoprot counter = isoproterenol response counter-screen activity for D1 modulators; shares compounds with D1 mod; HEK293 D1 CRE-luciferase, isoproterenol EC30 counter-screen; calls only at 10 µM; hit rate 63% among 2,200;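 active = luminescence in either replicate above plate mean of wells with a partly effective reference agonist dose plus 3 SD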;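 note: isoproterenol raises cAMP through native beta-adrenoceptor Gs so signal bypasses D1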
* marks the source's active call; other numbers are inactive results; i = inactive; / = not tested or not shown; + = active, no number. A selection: hits, their analogues and other compounds. The true share with any hit is near 28%.

SMILES | CYP2C9 activ | CYP2C19 inh | hDAT+cocaine | D1 mod | CYP2C9 inh | CYP2C19 activ | D1 mod confirm | D1 no dopamine | Isoprot counter
Cc1sc2nc(C3CC3)nc(NCCNS(C)(=O)=O)c2c1C | 0.2 | 36.5 | -0.617 | 6.46* | 76.2* | 0.6 | 10452* | 1764 | i
Cc1cc(C(F)F)n2ncc(C(=O)NC3CCCCCC3)c2n1 | 0.9 | 9.1 | -1.15 | 6.33* | 8.7 | 0.9 | 10720* | 1544 | +
CCc1nc2sc3ccccc3c(=O)c2c(=O)n1Cc1ccco1 | / | / | -7.33* | 3.43* | / | / | 12936* | 1700 | i
CCn1c(=O)c(=O)[nH]c2cc(C(=O)NC3CCCc4ccccc43)ccc21 (stereo unspecified) | 0.9 | 7.2 | 0.51 | 0.578 | 6.1 | 0.9 | / | / | /
CCc1nnc(NC(=O)CSc2nc3cccnc3n2C2CCCCC2)s1 | 0.9 | -5.1 | 0.87 | 6.19* | 7.8 | 1.1 | 8624* | 1648 | +
C=CCN(CC=C)CC(=O)Nc1ccc(S(N)(=O)=O)cc1 | / | / | 1.24 | / | / | / | / | / | /
COc1ccc(CN2CCN(S(=O)(=O)c3ccc(F)cc3)CC2)cc1OC | 1 | -0.7 | 0.171 | 22.4* | -1.3 | 1 | 24864* | 1876 | +
O=C1CCc2cc(S(=O)(=O)N3CCN(c4cccc(C(F)(F)F)c4)CC3)ccc2N1 | 0.7 | 17.6 | 0.0172 | -0.198 | 33.6 | 0.8 | / | / | /
CCCN1CCN(C(=O)C2CCN(S(=O)(=O)c3ccc4c(c3)oc(=O)n4C)CC2)CC1 | 1 | -10.5 | 0.281 | -0.104 | -3.7 | 1.1 | / | / | /
CCCc1nc(N)c(C#N)c(N)c1C#N | 1 | -2.8 | 0.253 | 18.7* | -0.7 | 1 | 17760* | 1744 | +
O=S(=O)(c1cccs1)N1CN(Cc2cccs2)c2nc3ccccc3nc21 | 0.2 | 92.6* | -0.0284 | 3.82* | 78.6* | 0.1 | 15624* | 1724 | +
O=C(Nc1ccccc1C(F)(F)F)N1CCN(c2ccc3nnc(-c4ccc(F)cc4)n3n2)CC1 | 0.3 | 22.7 | 1.79 | 3.91* | 65.4* | 0.8 | 7116* | 1528 | +
COc1cccc(C2C(C(=O)c3cccs3)=C(O)C(=O)N2CCN(C)C)c1OC (stereo unspecified) | 1 | -1.5 | -0.00233 | 2.51* | -3.9 | 1 | 5748 | / | i
CCCN1Cc2cccc(C(=O)NCc3ccc4c(c3)OCO4)c2C1=O | 0.6 | 18.2 | -0.0546 | 11.5* | 38.0 | 0.8 | 15396* | 1860 | +
Cc1ccc(-n2c(CSc3nc(C)cc(C)n3)nnc2SCC(=O)N2CCCC2)cc1 | 1 | -4.2 | 0.81 | 0.397 | 3.2 | 1 | / | / | /
NC(=O)c1nsc(C(=O)N(CCc2ccccc2)C(C(=O)NC2CCCC2)c2ccco2)c1N (stereo unspecified) | 0.7 | 35.6 | -0.763 | -0.788 | 31.2 | 0.6 | / | / | /
O=C(C(Cc1ccccc1)N1C(=O)c2ccccc2C1=O)N1CCc2ccccc21 (stereo unspecified) | / | / | -0.0767 | / | / | / | / | / | /
CC(=NCc1ccco1)c1c(O)n(C2CCCCC2)c(=O)[nH]c1=O | 0.4 | 97.4* | 0.384 | 11.4* | 55.0* | 0 | 14172* | 1048 | +
Cc1ccc(N2C(=O)N(CC(=O)N3CCCc4ccccc43)C(=O)C2C)cc1 (stereo unspecified) | 1 | 11.6 | -0.862 | / | 4.4 | 0.9 | / | / | /
CCOc1cccc2cc(-c3nnc(-c4ccccc4)o3)c(=O)oc12 | / | / | / | -0.805 | / | / | / | / | /
CC1(C)CC(=O)C2=C(C1)OC(N)=C(C#N)C2CCc1ccccc1 (stereo unspecified) | / | / | 0.759 | 8.87* | / | / | 20388* | 1576 | +
O=c1c2ccccc2sc2nc(C3CCCCC3)n(Cc3ccco3)c(=O)c12 | 1 | 9.5 | / | 3.33 | 1.4 | 0.9 | / | / | /
CCC(=O)Nc1cccc(NC(=O)c2cc3ccccc3o2)c1 | 1 | 62.4* | / | 5.05* | 2.9 | 0.4 | 3904* | 1572 | i
Cc1cc(=O)oc2cc(OCC(=O)NCCc3nc4ccccc4[nH]3)ccc12 | 0.5 | 24.1 | -1.66 | 3.22* | 46.4 | 0.8 | 6860* | 1464 | i
CCNC(=O)C1(c2ccccc2)CCCC1 | 1 | -4.8 | -0.666 | 0.312 | -2.6 | 1 | / | / | /
SMILES | CYP2C9 activ | CYP2C19 inh | hDAT+cocaine | D1 mod | CYP2C9 inh | CYP2C19 activ | D1 mod confirm | D1 no dopamine | Isoprot counter
c1csc(-c2nn3c(Cn4nnc5ccccc54)nnc3s2)c1 | 1.1 | 5.1 | 0.128 | 5.57* | -5.0 | 0.9 | 9180* | 1476 | i
Oc1ccc(Cl)cc1C(C#Cc1ccccc1)N1CCOCC1 (stereo unspecified) | 0.5 | 37.2 | 1.08 | / | 49.3 | 0.6 | / | / | /
O=C1N=C(c2ccccc2)C(c2ccccc2)N1 (stereo unspecified) | 1 | -11.4 | -0.344 | 8.76* | -4.4 | 1.1 | 22264* | 20356* | +
O=C(Nc1cc2c(cc1Cl)OCCO2)c1ccco1 | / | / | 0.747 | / | / | / | / | / | /
CC(=O)c1cc2c(cc1NC(=O)C1CC1)OCO2 | / | / | -0.276 | / | / | / | / | / | /
Cc1nc2c(cc(Oc3ccc(S(=O)(=O)N4CCOCC4)cn3)c3ccsc32)s1 | 0.1 | 84.2* | 0.813 | 8.47* | 90.0* | 0.2 | 12244* | 1860 | +
O=C(CSc1nc2c(c(C(F)(F)F)n1)CCc1ccccc1-2)NCc1ccccc1 | / | / | -0.29 | / | / | / | / | / | /
CN=C1SC(CC(=O)Nc2ccc(C(C)=O)cc2)C(=O)N1C (stereo unspecified) | / | / | 0.229 | / | / | / | / | / | /
O=C(O)c1ccc(-c2ccc(O)c(F)c2)cc1 | 1 | -16.0 | 0.272 | 5.93* | -4.7 | 1.2 | 7760* | 1624 | +
COc1ccc(CN2CCN(S(=O)(=O)c3ccccc3)CC2)c(OC)c1 | 0.4 | 51.6* | 0.00663 | 4.44* | 60.2* | 0.5 | 6876* | 1608 | i
CCOc1ccc(C2C(C#N)=C(N)SC(N)=C2C#N)cc1OCC | 0.2 | 57.9* | -0.0116 | 5.43* | 83.9* | 0.4 | 13032* | 1560 | +
Clc1ccccc1Nc1ncnc2c1nnn2Cc1ccccc1 | 1 | 37.4 | -1.09 | 1.33 | 2.4 | 0.6 | / | / | /
O=C(Cn1cnc2ccccc2c1=O)c1cccs1 | 0.6 | 23.9 | 0.203 | / | 42.9 | 0.8 | / | / | /
Cc1ccc2nc(Nc3ccccc3)c(/C=N/O)c(=O)n2c1 | / | / | 0.355 | 10.3* | / | / | 17088* | 1488 | +
CCC(c1nnnn1CCOC)N(Cc1ccc(C)cc1)Cc1cc2cc(OC)ccc2[nH]c1=O (stereo unspecified) | 0.9 | 18.8 | -0.66 | 5.79* | 11.8 | 0.8 | 14016* | 1612 | +
CCOC(=O)c1cc2c(=O)n3ccccc3nc2n(CCCOC)c1=NC(=O)C(C)(C)C | 0.8 | 21.1 | 0.538 | 4.79* | 19.8 | 0.8 | 7076* | 1412 | i
CCOC(=O)N1CCN(C(=O)c2ccc3c(=O)n(Cc4ccccc4)c(=S)[nH]c3c2)CC1 | 0.7 | 35.5 | 0.313 | 0.437 | 29.4 | 0.6 | / | / | /

Screens (PubChem BioAssay)
